Test results from PubChem BioAssay AID1259313 (Sanford-Burnham Center for Chemical Genomics, 2017).
The whole screen tested about 340,000 compounds, of which about 8,500 (2.5%) were called active. Many of the other results were omitted from the sample, so actives are more common in it than they were. Unmarked numbers belong to inactive results.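 How the source made its calls: active means melting temperature shift of at least 10% of the positive control shift, at one fixed dose; inactive means the rest.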

These compounds were tested on Glutamate receptor ionotropic, NMDA 3A (GRIN3A) ligand-binding domain (assay: NR3A LBD thermal stabilization by compounds – biophysical, differential scanning fluorimetry, uHTS, primary screen (AID 1259313)). Conditions: at 25 µM, active compounds read high, 0% = protein alone, 100% = glycine-bound protein.

Compared with `Cc1ccc(Cc2cncc(O)c2)cc1S(=O)(=O)O`, `Cc1c(S(=O)(=O)NCc2ccccc2)c(=O)n(C)c(=O)n1C` is lower in Tm shift relative to glycine control: 0.09% for the first, -0.41% for the second.

Compared with `CNc1nc(=O)n(C2CCCO2)cc1C` (stereo unspecified), `COCC(C)OC(=O)c1c(N)n(CCCN2CCOCC2)c2nc3ccccc3nc12` (stereo unspecified) is higher in Tm shift relative to glycine control: -4.19% for the first, -0.69% for the second.

First: CN(C)CCCn1c(N)c(C#N)c2nc(C#N)c(C#N)nc21
Second: Cc1ccc(NC(=O)CSc2nn3c(=O)c(C)nnc3s2)cc1Cl
The Tm shift relative to glycine control of the first is lower: -3.53% for the first, -1.28% for the second.

Going from `C=CCc1cccc2cc(C(=O)N3CCN(C(=O)OCC)CC3)c(=O)oc12` to `Cc1ccc(S(=O)(=O)N2CCCCC2)cc1C(=O)N1CCN(CCO)CC1`, the Tm shift relative to glycine control rises from -2.65% to 2.45%.

Compared with `C/C(=N\Nc1ccc(Cl)nn1)c1ccccc1O`, `O=C(NNC(=O)c1ccc(-n2cncn2)c([N+](=O)[O-])c1)c1ccccc1` is higher in Tm shift relative to glycine control: -6.71% for the first, 3.86% for the second.

Compared with `CC(C)(C)c1ccc(SCCc2ccncc2)cc1`, `CCC(Oc1ccccc1C)C(=O)Nc1ccc(S(=O)(=O)Nc2cc(C)on2)cc1` (stereo unspecified) is higher in Tm shift relative to glycine control: 0.08% for the first, 3.83% for the second.

Compared with `O=C(Nc1cccc(S(=O)(=O)NC2=NCCC2)c1)c1ccc(F)cc1F`, `Cc1cc(NS(=O)(=O)c2ccc(NC(=S)NC(=O)c3ccc(F)cc3Cl)cc2)no1` is higher in Tm shift relative to glycine control: 0.09% for the first, 0.87% for the second.

Compared with `Cn1c(Cc2cccc3ccccc23)nnc1SCC(=O)N1CCN(c2cccc(Cl)c2)CC1`, `O=C(NCCc1ccccc1Cl)C1CCC(=O)N(CCCc2ccccc2)C1` (stereo unspecified) is lower in Tm shift relative to glycine control: 5.43% for the first, 3.05% for the second.

Compared with `COc1ccccc1N(CC(=O)N1CCCCC1)S(=O)(=O)c1ccccc1`, `COc1ccccc1NC(=O)CN(c1ccccc1OC)S(=O)(=O)c1ccccc1` is lower in Tm shift relative to glycine control: 0.84% for the first, 0.31% for the second.

Compared with `NC(=S)Nc1c(Cl)cccc1Cl`, `CN(CC(=O)Nc1c(Cl)cccc1Cl)C(=O)CNC(=O)C1CCCCC1` is lower in Tm shift relative to glycine control: 2.25% for the first, 0.17% for the second.

Work on `Cc1c(S(=O)(=O)NC(C)c2ccccc2)c(=O)n(C)c(=O)n1C` (stereo unspecified) yielded a Tm shift relative to glycine control of -6.52%.

For `N#Cc1c(N)n(CCOC(=O)c2ccc(Cl)cc2)c2nc3ccccc3nc12`, the Tm shift relative to glycine control was 35.9% (active).
With `O=C(Nc1cc(S(=O)(=O)Nc2ccc(Cl)cc2)ccc1O)c1ccc(F)cc1F` the Tm shift relative to glycine control was 37.7% (active).
With `COc1ccccc1N(CCOc1ccccc1)S(=O)(=O)c1ccccc1` the Tm shift relative to glycine control was 12.6% (active).
`O=C(Nc1c(Cl)cccc1Cl)C1CCC1` was tested, and the Tm shift relative to glycine control was 12.7% (active).
`Cc1c(S(=O)(=O)N2CC(C)CC(C)C2)c(=O)n(C)c(=O)n1C` (stereo unspecified) was tested, and the Tm shift relative to glycine control was 11.1% (active).
